# HT1080 IDH1KD tx: HT-1080 IDH1 knockdown cell toxicity (counter line); HT-1080 IDH1 knockdown viability, ATP luminescence, 48 h; Potency, µM (top dose mostly 46.1 µM), actives largely listed as cytotoxic; actives 2% (n = 360,000); AID 686971
#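 IDH1KD HT-1080 cells, 750/well, RPMI + 5% FBS; compound pinned after 2 h settling; 48 h, 37 °C; CellTiter-Glo luminescence; % activity normalised to DMSO and no-cell wells; curves fitted, classed by r2 and efficacy.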
# TDP1 cell CPT: DT40-hTDP1 cell growth loss with CPT; actives 12% (n = 420,000); AID 686979; chicken DT40 Tdp1-/-;hTDP1 cells + 20 nM CPT, ATP luminescence, 48 h; Potency, µM (series often up to 46.2 µM), hits mostly inhibitors; also: nearly all actives have a fitted effect of over 55% in size
#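 Cell growth measured by CellTiter-Glo luminescence after a minimum 48 h, 37 C compound exposure with 20 nM CPT in Tdp1-knockout DT40 cells stably expressing hTDP1, seeded 400/well; qHTS titration format.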
# IL1B secr inh: inhibitors of inflammasome signaling (IL-1 beta secretion). THP-1 LPS/ATP IL-1B secretion, AlphaLISA, 16 h; hits give low values. actives 4.7% (n = 360,000). activity change, % at 57.5 µM; in the data active = activity change below about -50%; inconclusive = mostly about -30% to -49%
#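 Secreted IL-1B measured by AlphaLISA bead assay after 16 h compound exposure of THP-1 cells; compounds (final up to 57.5 uM) added 1 h before LPS (250 ng/mL) and ATP (1.25 mM) stimulation; lower signal means less secretion.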
# TDP1 cell noCPT: qHTS for Inhibitors of human tyrosyl-DNA phosphodiesterase 1 (TDP1): qHTS in cells in absence of CPT; DT40 Tdp1-/- hTDP1 cells, no CPT, ATP luminescence, 48 h; Potency, µM (top dose mostly 46.2 µM), hits mostly inhibitors; actives 15% (n = 420,000); also: nearly all actives have a fitted effect of over 55% in size
#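 Chicken DT40 Tdp1-/- cells complemented with human TDP1, screened without camptothecin (DMSO vehicle only), 400 cells/well. Compounds pin-transferred, cells incubated at 37 °C for at least 48 hr. Growth read as ATP-dependent luminescence (CellTiter-Glo, 30 min at RT).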
# HT1080NT lethal: kills 2HG-producing HT-1080-NT fibrosarcoma cells | HT-1080-NT fibrosarcoma viability, CellTiter-Glo ATP luminescence, 48 h | Potency, µM (highest dose often 46.1 µM), actives largely listed as cytotoxic | actives 1.6% (n = 360,000);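 also: NT is the 2HG producing partner of a matched IDH1 knockdown line; nearly all actives have a fitted effect of over 55% in size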
#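 Viability of the 2HG-overproducing fibrosarcoma line after 48 hours of compound exposure at 37 degrees C was determined by luminescence with CellTiter-Glo, and concentration-effect curves were then fitted and categorized.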
# A number is an active result; . = inactive; ? = inconclusive; / = not tested or not shown; [ ] = remark or other dose. Rows were chosen to be rich in hits. Some 19% of all compounds tested hit in one or more screens of this group. Unless noted, calls follow the shape of the dose curve; as a rule, active = well fitted curve in the direction sought with a large enough effect; inconclusive = small, poorly fitted or top-dose-only effect, or another doubt; inactive = no such curve, though single readings can be large; an effect the other way counts as inactive or inconclusive.
SMILES,HT1080 IDH1KD tx,TDP1 cell CPT,IL1B secr inh,TDP1 cell noCPT,HT1080NT lethal
CCn1c(O)c(C2=c3ccccc3=NC2=O)c2cc(Br)ccc21,.,6.5µM,-64,12µM,.
CCNC(=O)C1CCCN(C(=O)Cc2cccs2)CC1 (stereo unspecified),.,.,.,.,.
CC(C)CC(CO)N1CCN(C(=O)c2cccc(Cl)c2)CCC1=O (stereo unspecified),.,.,.,.,?
COc1ccc(-c2sc3ccccc3c2-c2ccc(OC)cc2F)cc1,.,.,.,?,.
Cn1cccc1C(=O)C(=O)Nc1ccccc1,?,.,.,?,?
CC(=O)Nc1ccc(C(=O)c2ccccc2)cc1,.[9.24 µM],?,.,?,.
Cc1ccc(S(=O)(=O)N(CCCc2c(C)nc[nH]c2=O)c2ccccc2)cc1,.,?,.,.,.
COc1ccc(OCc2cc(C(=O)NC(C)Cc3ccccn3)no2)c(Cl)c1 (stereo unspecified),.,?,.,?,.
CN(C)c1ccc(/C=C/c2ccnc3ccccc23)cc1O,/,11.2µM,/,10µM,/
COC(=O)c1ccccc1OCc1cccc(C)n1,.,.,.,.,.
COc1ccc(OC)c(CN2CCC3(CCC(CNC(=O)c4ccco4)O3)CC2)c1 (stereo unspecified),/,.[9.04 µM],/,.,/
COc1ccc(OCc2ccc(-c3nc(C#N)c(N4CCCCC4)o3)o2)cc1,/,.,/,?,/
COc1cccc(-c2cc(C(F)(F)F)nc(NCc3ccco3)n2)c1,.,.,.,.,.
CC(=O)c1ccc(N2CCN(S(=O)(=O)c3ccc4ccccc4c3)CC2)cc1,.,?,?,?,.
O=C(c1cc(COc2ccc(F)cc2Cl)on1)N1CCN(C2CCCC2)CC1,.,18µM,?,?,.
O=C1NC[C@H](Cc2ccccc2)N(C[C@H]2CCCN2C[C@H](Cc2ccccc2)N2C[C@H](Cc3ccccc3)N(CC3CCCCC3)C(=O)C2=O)C1=O,?,21µM,-78,?,?
O=C(CCCN1C(=O)/C(=C/c2ccccc2)SC1=S)Nc1cccc(O)c1,.,18.4µM,-52.3,23.1µM,.
COc1ccccc1N1CCN(C(=O)CCCCCn2c(=S)[nH]c3cc4c(cc3c2=O)OCO4)CC1,.,?,.,10µM,.
COc1ccccc1CC(O)CC1c2c(cc3c(c2OC)OCO3)CCN1C (stereo unspecified),?,12µM,?,10µM,.
COc1cccc(CNC(=O)CSc2n[nH]c(-c3ccccc3Cl)n2)c1,/,.,/,?,/
COc1ccccc1N(C)S(=O)(=O)c1ccc(C(=O)N2CCCc3ccccc32)cc1,.,21µM,.,23µM,.
O=Cc1ccc(/C=C2/C=Cc3ccccc32)cc1,/,?,/,.,/
CN1OC[C@@H]2CN(S(=O)(=O)c3cc(Cl)cc(Cl)c3)[C@H](c3ccc(-c4ccc(C#N)cc4)cc3)C[C@@H]21,.,?,.,20.6µM,.
CSc1nc(NCc2ccco2)c2ccccc2n1,?,?,.,?,.
COc1ccc(N(CC(=O)NCCSCc2ccc(C)cc2)S(=O)(=O)c2ccccc2)cc1,?,?,.,7.3µM,.
SMILES,HT1080 IDH1KD tx,TDP1 cell CPT,IL1B secr inh,TDP1 cell noCPT,HT1080NT lethal
CCN(CC)CCn1c(NC(=O)c2ccc(C(F)(F)F)cc2)nc2ccccc21,.,.,.,?,.
Cc1cccc(CCNC(=O)CCc2c(C)nc3c(c(C)nn3-c3ccccc3)c2C)c1,/,11.6µM,/,14.6µM,/
COCCn1c(SCc2cnc(-c3ccccc3)s2)nnc1-c1ccncc1,.,21µM,.,?,.
CC(CC(c1ccccc1)N1CCc2ccccc2C1)=NO (stereo unspecified),.,?,.,18µM,.
C[C@H]1CCCCO[C@@H](CN(C)S(=O)(=O)c2ccc(Cl)cc2)[C@@H](C)CN([C@@H](C)CO)C(=O)c2cc(NS(=O)(=O)c3ccccc3)ccc2O1,.,?,.,?,.
Cc1ccc(N(C(=O)Cn2nnc(-c3ccc(F)cc3)n2)C(CC(C)C)C(=O)NCC2CCCO2)cc1 (stereo unspecified),.,?,.,?,.

# High-throughput results deposited in PubChem by National Center for Advancing Translational Sciences (NCATS).
